# In PubChem BioAssay (NCI):
# This is part of a sample that, as a whole, favours compounds with a hit. Of some 79,000 tested, about 15% had one in any assay. Values without a mark were called inactive. Activity calls are given as the source filed them. Rule as the data show it: active = growth inhibition above about 70%; inactive = the rest.
# How the values were obtained:
# [1] = NCI Yeast Anticancer Drug Screen. Data for the rad50 strain (AID 155);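 also: 0% = growth of vehicle-only cultures of the same strain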; conditions: S. cerevisiae rad50 strain growth inhibition; at 50.0 µM; stronger effect = higher value
# In short: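 A DNA repair-deficient yeast mutant serves as the test organism; compound-induced growth inhibition is calculated against vehicle-treated cells.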
# [2] = NCI Yeast Anticancer Drug Screen. Data for the mec2-1 strain (AID 157); conditions: S. cerevisiae mec2-1 strain, at 50.0 µM, stronger effect = higher value
# In short: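 Strain: mec2-1 (DNA repair/cell cycle alteration). Compound exposure, then growth measured; inhibition expressed relative to vehicle.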
# [3] = NCI Yeast Anticancer Drug Screen. Data for the sgs1 mgt1 strain (AID 161);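 also: 0% = growth of cultures given vehicle only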; conditions: S. cerevisiae sgs1 mgt1 strain, at 50.0 µM, stronger effect = higher value
# In short: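 Read-out: growth inhibition vs vehicle controls. Cells: mutant yeast strain deficient in DNA damage repair.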
# [4] = NCI Yeast Anticancer Drug Screen. Data for the cln2 rad14 strain (AID 165);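 also: 0% = growth equal to vehicle treated cultures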; conditions: S. cerevisiae cln2 rad14 strain, at 50.0 µM, stronger effect = higher value
# In short: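 Compounds are applied to the cln2 rad14 yeast strain, and growth is then compared with that of vehicle-treated cultures to give inhibition.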
# [5] = NCI Yeast Anticancer Drug Screen. Data for the mlh1 rad18 strain (AID 175); conditions: S. cerevisiae mlh1 rad18 strain growth inhibition; at 50.0 µM; stronger effect = higher value
# In short: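 Read-out is yeast growth inhibition, calculated against vehicle-only controls. The compound was applied to a strain engineered with DNA damage repair alterations.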
# [6] = NCI Yeast Anticancer Drug Screen. Data for the bub3 strain (AID 167); conditions: S. cerevisiae bub3 mutant strain, at 50.0 µM, stronger effect = higher value
# In short: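 Inhibition values come from growth of compound-treated mutant yeast normalised to vehicle-treated controls.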
SMILES,growth inhibition [1],growth inhibition [2],growth inhibition [3],growth inhibition [4],growth inhibition [5],growth inhibition [6]
CCCCCCCC/C=C/CCCCCCCC(=O)NN(C)C,-1.4%,-7.6%,-0.5%,-59.2%,-11.3%,–
CC(=O)Oc1ccc(C(c2ccc(OC(C)=O)cc2)c2ccccn2)cc1,18.3%,-0.6%,-9.25%,-62.4%,-22.9%,–
COCCCNc1ncnc2c1cnn2-c1ccc(Cl)cc1,-1.3%,-4.75%,-0.25%,9.8%,-4.45%,–
CCCCC(CC)C1OCC(O)CO1 (configuration not stated),8.8%,3.3%,2.55%,5.1%,-14.3%,–
Cn1c(COc2ccc(/C=N\N3CCN(/N=C\c4ccc(OCc5c[n+]6ccccc6n5C)cc4)CC3)cc2)c[n+]2ccccc12,-15.8%,11.8%,29.6%,25.7%,44%,–
CC(C)CC1NC(=O)C(C(C)C)NC(=O)CC(C)COC(=O)C(CC(C)C)N(C)C(=O)C(C(C)C)NC(=O)C(C(C)C)OC1=O (configuration not stated),-8.2%,-3.7%,7.55%,7.95%,14.3%,–
NCCCCCC(=O)O,-37.5%,-25.4%,-17.6%,8.2%,-8.4%,–
OCCN(Cc1ccccn1)Cc1ccccn1,14%,-3.7%,36.2%,11.2%,9%,–
CCC(CO)N1CNC(=S)NC1 (configuration not stated),-4.8%,-14.1%,4.85%,0.8%,0.3%,–
O=C(NC(CSSCC(NC(=O)OCc1ccccc1)C(=O)O)C(=O)O)OCc1ccccc1 (configuration not stated),-8.6%,-31.4%,-2.4%,-4.1%,-25.2%,–
CCCCN=C=C(c1ccccc1)c1ccccc1,22%,12.5%,-0.85%,-35.8%,-15.1%,–
Cc1n[n+](Cc2ccccc2)c2sc(N)nn12,2.85%,6.25%,-41.6%,20%,-26.1%,–
COc1ccc(/C=N/Nc2nc3ccccc3c(=O)n2-c2ccccc2)cc1,-56.3%,-17.8%,-38.6%,-29.2%,-42%,–
CC=C1C(C(=O)O)C1C(=O)O (configuration not stated),16.9%,20.8%,-5.2%,-23.2%,-4.4%,–
O=C(NCCO)c1ccc(Cl)cc1,-23.6%,-26.3%,-30.6%,19.1%,-44.5%,–
Cc1cc2c(=O)c3ccccc3[nH]c2c(C(=O)O)c1C,5.35%,0.85%,8.25%,10.2%,38.2%,–
COC(=O)C1CSCN1 (configuration not stated),-23.9%,-4.3%,-26.9%,-61.4%,-12.8%,–
C/C(COC(=O)c1cc(C)nc2ccccc12)=N\O,-22.6%,17%,-0.65%,-20.8%,-11.6%,–
CC1(C)CC(C2=NCCO2)CC(C)(C)N1,-43.7%,-29.2%,-39.3%,-6.45%,-31.1%,–
Cc1ccc(SCCN)cc1,11.8%,11.9%,-6.3%,2.35%,-10.2%,–
CC(=O)Nc1ccc2oc(=O)ccc2c1,-19.2%,-12.7%,-15.4%,-0.5%,-11.1%,–
Cc1ccc2snc(C(=O)O)c2c1[N+](=O)[O-],16.7%,0.65%,4.1%,-1.65%,8.6%,–
O=C(NC(=S)Nc1ccc2ccccc2c1)c1ccc(Cl)cc1Cl,-1.45%,1.2%,28.2%,-10.6%,-41.1%,23.4%
Cc1ccc(-c2n[nH]c(=O)n2/N=C\c2ccc([N+](=O)[O-])cc2)cc1,34%,7.3%,-12.4%,3.55%,-41.5%,–

SMILES,growth inhibition [1],growth inhibition [2],growth inhibition [3],growth inhibition [4],growth inhibition [5],growth inhibition [6]
Cc1[nH]n(-c2ccccc2)c(=O)c1/C=N\C(N)=S,-37%,-37.9%,-34.1%,-50.9%,-25.1%,–
Nc1cccc(N2N=C(C(=O)O)CC2=O)c1,-7%,-19.8%,-40.9%,-12.7%,-15.6%,–
CC(C#N)c1cn(S(=O)(=O)c2ccccc2)c2ccccc12 (configuration not stated),30.6%,3.4%,-5.4%,9.75%,37%,–
CC(c1ccc(O)cc1)c1cc2c(cc1OCCO)OCO2 (configuration not stated),99.3% (active),99% (active),99.4% (active),99.3% (active),99.1% (active),99.5% (active)
O=C(c1ccccc1)c1ccccc1-c1nc2ccccc2c(=O)o1,11.8%,-6.65%,1.65%,29.9%,-0.8%,–
CC1=C(CN(CC(=O)O)CC(=O)O)C(=O)C(C(C)C)=C/C1=C(\c1ccccc1S(=O)(=O)O)c1cc(C(C)C)c(O)c(CN(CC(=O)O)CC(=O)O)c1C,-3.55%,-24.8%,11.4%,4.2%,-8.7%,–
COc1ccc2nc3cccc([N+](=O)[O-])c3c(NCCC(=O)O)c2c1,56.1%,-18.9%,49.9%,26.8%,25.8%,–
Nc1ccc(C2SCC(=O)N2NS(=O)(=O)c2cccc(C(=O)O)c2)cc1 (configuration not stated),-21.3%,-24.1%,6.8%,0.8%,-54.5%,–
Cc1cc(-c2ccc(N=Nc3c(C)nn(-c4ccc(S(=O)(=O)O)cc4)c3O)c(C)c2)ccc1N=Nc1ccc(O)c(C(=O)O)c1,26%,12.4%,26.2%,20.9%,21%,18.6%
Cc1ccc(SC(C)/C=C/NNC2=NC(c3ccccc3)C(c3ccccc3)=NN2)cc1 (configuration not stated),35.2%,10.2%,6.05%,30.4%,24.1%,–
O=C1NC(=O)c2ccc(Br)c3cccc1c23,17.9%,18.9%,16.1%,21.6%,1.75%,–
COc1cc(Cc2cc(OC)c(OC)c(OC)c2)ccc1O,-23.4%,-8.5%,-8.5%,-2.6%,9.5%,–
Cc1cc(C)c(NS(=O)c2cccc(Cl)c2)c(C)c1 (configuration not stated),-29.1%,-26.3%,-59.2%,1.35%,-50.2%,–
O=C(OCc1ccccc1)C1(N2CN(C3(C(=O)OCc4ccccc4)CCCC3)CN(C3(C(=O)OCc4ccccc4)CCCC3)C2)CCCC1,-8.05%,-5.7%,–,16.9%,2.15%,13.5%
C=C(CBr)CCCOCc1ccccc1,10.8%,-7.25%,–,2.1%,-7.55%,-5.35%
Nc1cccc(S(=O)(=O)Nc2c(N)nc(SCC(=O)O)[nH]c2=O)c1,-15%,-15.8%,–,-9.3%,21.6%,11.9%
CSc1nc(NC2OC(COC(C)=O)C(OC(C)=O)C(OC(C)=O)C2OC(C)=O)c2c(n1)OCC2=O (configuration not stated),2.65%,-13.7%,–,28.2%,18.1%,30.9%
N=C(N=C(N)N)N1CCOCC1,8.95%,20.1%,–,32.7%,-0.55%,30.1%
CCOc1ccccc1NC(=O)C(=O)CC(=O)c1sc(Nc2nnc(-c3ccc(Cl)c(Cl)c3)o2)nc1C,20.5%,-11.6%,–,21.4%,17.8%,31.4%
CCC(=O)Oc1cc(C(C)(C)C)c(OC(=O)CC)cc1C(C)(C)C,3.45%,-13.9%,–,12.3%,–,10.9%
Cc1csc2nc(-c3ccco3)nn12,-3.2%,-23.9%,–,15.9%,4.35%,-13.3%
Cc1cc(C)c2[nH]c(=O)c(C)c(C)c2c1Br,-0.5%,5.55%,–,-16.6%,-0.25%,-1.3%
Cc1cccc(C(C)(C)C)c1NC(=O)C(=O)Cc1nc2ccccc2s1,-12.1%,7.05%,–,-41.7%,18.2%,5.4%
